# PubChem BioAssay (NCATS)
# “And” between values parts separate entries of the source, which are not always exact repeats. Equal values may be shown once. Values without a mark were called inactive. Results filed as inconclusive are left out. Where a call stands in place of a potency, no number is given. The source made the active and inactive calls. Unless noted, calls follow the shape of the dose curve; as a rule, active = well fitted curve in the direction sought with a large enough effect; inconclusive = small, poorly fitted or top-dose-only effect, or another doubt; inactive = no such curve, though single readings can be large; an effect the other way counts as inactive or inconclusive.
# What was measured:
# [1] = AP1 Signaling Pathway (AID 357; active = well fitted curve in either direction with a large enough effect, not every such curve was filed as active;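 also: ME-180 reporter cells stimulated with EGF at its EC50 level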)
# Method in brief: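 Beta-lactamase reporter under AP-1 response element, ME-180 background. Stimulus: EC50 EGF. Compound exposure 5 h, 37 °C. Detection: CCF4, 2.5 h RT, 460/530 nm. Values: AC50 from titration.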
# [2] = Stat Signaling Pathway (AID 446; active = well fitted curve in either direction with a large enough effect, not every such curve was filed as active;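 also: ME-180 cervical cancer cells given 40 pM IL-6 alongside compound; SIE-controlled beta-lactamase reporter measured as 460/530 nm FRET emission ratio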)
# Method in brief: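 Overnight-plated ME-180 cells bearing a STAT Inducible Element beta-lactamase reporter; 5 h co-exposure to compound and 40 pM IL-6; values normalized to 300 pM IL-6 and 125 nM JAK inhibitor controls.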
# [3] = biological target: Glucocorticoid receptor (Homo sapiens) (UniProt P04150); assay: GR-GFP Redistribution (AID 450;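 active = compounds whose dose series gives a full or clear partial fitted curve of increased nuclear translocation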; also: potency is read from the fitted curve at half-maximal effect); settings: U2OS GR-GFP nuclear translocation, laser cytometry, 2 h
# [4] = biological target: Glucocorticoid receptor (Homo sapiens) (UniProt P04150); assay: GR-EFC Redistribution (AID 451; calls by dose curve; also: potency is read from the fitted curve at half-maximal effect); settings: CHO-K1 GR-EFC translocation, beta-gal luminescence, 2 h
# Method in brief: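 CHO-K1 cells stably expressing nuclear-localized β-gal enzyme acceptor and GR fused C-terminally to the enzyme donor fragment; ligand-driven nuclear translocation restores β-gal by complementation. Compounds titrated up to 46 uM final, 2 h at 37 °C; luminescence read.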
# [5] = biological target: 3',5'-cyclic-AMP phosphodiesterase 4B (Homo sapiens) (UniProt Q07343); assay: qHTS Assay for Inhibitors of PDE-IV (AID 607; active = well fitted activation curve with a large enough effect in the main read-out, with a control signal flat, not every such curve was filed as active)
# Method in brief: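 Live HEK293 cells with a modified cyclic nucleotide-gated (CNG) channel report intracellular cAMP via membrane-potential dye fluorescence (ex 535/em 590 nm). Endogenous PDE-IV was targeted. Compounds were tested at up to 22.9 uM final; RO 20-1724 100 uM served as control.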
# [6] = biological target: Ubiquitin carboxyl-terminal hydrolase 1 (Homo sapiens) (UniProt O94782); assay: Inhibitors of USP1/UAF1: Pilot qHTS (AID 504865); also: nearly all actives have a fitted effect of over 35% in size; also: potency is read from the fitted curve at half-maximal effect
# Method in brief: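 Deubiquitinase activity followed as kinetic rhodamine fluorescence release from 150 nM Ub-Rho. 1 nM USP1/UAF1 with compound, after 15 min room-temperature preincubation, in HEPES pH 7.8 buffer containing TCEP, EDTA, BSA and Tween-20.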
# [7] = Cell Viability - LYMP2-018 (AID 985);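 also: compound exposure lasted 24 hr at 37 °C; nearly all actives have a fitted effect of over 50% in size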
# Method in brief: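 Seed 2500 lymphoblastoid cells per well, incubate 5 hr at 37 C, add compound and incubate 24 hr at 37 C, add CellTiter-Glo, wait 30 min at room temperature, then read luminescence.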
# [8] = biological target: Thyroid hormone receptor beta (Homo sapiens) (UniProt P10828); assay: qHTS assay for small molecule agonists of thyroid hormone receptor beta signaling (AID 588545; calls by dose curve)
# Method in brief: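 Efficacy and EC50 values derive from Hill fits of qHTS titration data, normalized to 10 nM T3 and DMSO-only wells. HEK 293 reporter cells were stimulated for 18 hrs at 37 C, with beta-lactamase activity measured by CCF4 fluorescence.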
# [9] = qHTS assay to identify small molecules that stimulate interleukin-8 (IL-8) secretion (AID 651758; active = well fitted activation curve with a large enough effect in the signal ratio; the % refers to the signal ratio)
# Method in brief: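 Quantitative HTS in THP-1 monocytic cells at 2000 cells per well, with 16 hrs compound incubation at 37 C. IL-8 in the medium was then quantified by HTRF immunoassay, read after 1-3 hrs at room temperature.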
# [10] = biological target: Cytochrome P450 3A4 (Homo sapiens) (UniProt P08684); assay: qHTS Assay for Activators of Cytochrome P450 3A4 (AID 885); also: nearly all actives have a fitted effect of over 65% in size
# Method in brief: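 Using 20nM recombinant human CYP3A4 in potassium phosphate (200mM), substrate Luciferin-PPXE at 25uM, luminescent luciferin detection followed a 60-min RT NADPH reaction; data scaled to 57 uM ketoconazole.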
# [11] = Confirmation and Secondary Assay for Modulators of Hemoglobin Beta Chain Splicing at IVS2 705 locus (AID 930);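 also: HeLa cells stably expressing the EGFP-705 splicing reporter; GFP fluorescence per well restored by corrected splicing of the IVS2-705 intron in EGFP; series mostly up to about 46 µM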
# Method in brief: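 Stable HeLa line with EGFP disrupted by mutant beta-globin intron 2 (705). Overnight attachment, then 2 days of compound at 37C, 5% CO2. Signal: peak GFP intensity summed over objects 5-250 µm.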
# [12] = biological target: Androgen receptor (Homo sapiens) (UniProt P10275); assay: qHTS assay for small molecule agonists of androgen receptor signaling (AID 588515; active = well fitted curve in the direction sought with a large enough effect in the signal ratio, with a control signal flat; the % refers to the signal ratio); settings: AR-UAS-bla HEK293, beta-lactamase ratio, agonist 16 h; active compounds read high
# Method in brief: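 Stimulation of an AR-responsive β-lactamase reporter in GripTite HEK293 cells was measured after 16 h compound exposure at 37 °C, via CCF4 fluorescence after 2 h RT. EC50 from Hill fits, normalized to R1881 at 30 nM.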
# [13] = biological target: Androgen receptor (Homo sapiens) (UniProt P10275); assay: qHTS assay for small molecule antagonists of androgen receptor signaling (AID 588516; active = well fitted curve in the direction sought with a large enough effect in the signal ratio, with a control signal flat, not every such curve was filed as active; the % refers to the signal ratio)
# Method in brief: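 Antagonist mode: inhibition of R1881-stimulated (10 nM final) bla reporter in GeneBLAzer AR HEK 293 cells, 16 h at 37C, compounds titrated. IC50 and efficacy from Hill-equation fits of 405/460–530 nm FRET ratios.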
# [14] = Confirmation and Secondary Assay for Modulators of Hemoglobin Beta Chain Splicing at IVS2 654 locus (AID 910);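 also: per-well total GFP intensity by laser scanning cytometry after 2-day treatment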
# Method in brief: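 HeLa cells stably carrying EGFP interrupted by mutant beta-globin IVS2-654 intron (CMV-driven) were treated with compound for 2 days at 37C; corrected splicing was scored as total peak GFP intensity per well (488 nm excitation, 500-520 nm emission).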
# [15] = biological target: Cytochrome P450 1A2 (Homo sapiens) (UniProt P05177); assay: p450-cyp1a2 (AID 410; calls by dose curve; also: potency is read from the fitted curve at half-maximal effect)
# Method in brief: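 O-Demethylation of luciferin 6' methyl ether by human CYP1A2 is monitored as luciferase luminescence. Substrate sits at Km (100uM); enzyme is 20nM. Values are scaled to 57 uM furafylline as maximal inhibition.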
# [16] = biological target: Cytochrome P450 2D6 (Homo sapiens) (UniProt P10635); assay: qHTS Assay for Inhibitors and Substrates of Cytochrome P450 2D6 (AID 891); also: potency is read from the fitted curve at half-maximal effect; nearly all actives have a fitted effect of over 60% in size
# Method in brief: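 Luminescent read-out of luciferin formed by 5 nM human CYP2D6 demethylating 30 uM Luciferin-ME EGE (Km level) over 60 min at room temperature after NADPH regeneration addition. Data normalized to full inhibition by 1.43 uM quinidine.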
# Chain of Cytochrome P450 3A4 (Homo sapiens) (P08684 whole entry, looked up): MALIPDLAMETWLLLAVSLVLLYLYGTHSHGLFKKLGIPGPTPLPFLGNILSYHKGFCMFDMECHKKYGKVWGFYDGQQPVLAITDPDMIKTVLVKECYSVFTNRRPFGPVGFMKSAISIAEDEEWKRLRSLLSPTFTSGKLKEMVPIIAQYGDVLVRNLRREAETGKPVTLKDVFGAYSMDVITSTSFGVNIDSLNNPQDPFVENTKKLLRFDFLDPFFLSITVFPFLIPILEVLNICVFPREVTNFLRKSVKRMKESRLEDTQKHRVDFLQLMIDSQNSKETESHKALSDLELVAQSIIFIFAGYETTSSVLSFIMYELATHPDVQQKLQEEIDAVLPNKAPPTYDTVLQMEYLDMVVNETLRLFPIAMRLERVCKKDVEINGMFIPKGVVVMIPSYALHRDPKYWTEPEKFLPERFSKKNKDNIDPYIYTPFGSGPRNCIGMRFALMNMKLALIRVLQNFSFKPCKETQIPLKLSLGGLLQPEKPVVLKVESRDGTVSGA
# Chain of Thyroid hormone receptor beta (Homo sapiens) (P10828 whole entry, looked up): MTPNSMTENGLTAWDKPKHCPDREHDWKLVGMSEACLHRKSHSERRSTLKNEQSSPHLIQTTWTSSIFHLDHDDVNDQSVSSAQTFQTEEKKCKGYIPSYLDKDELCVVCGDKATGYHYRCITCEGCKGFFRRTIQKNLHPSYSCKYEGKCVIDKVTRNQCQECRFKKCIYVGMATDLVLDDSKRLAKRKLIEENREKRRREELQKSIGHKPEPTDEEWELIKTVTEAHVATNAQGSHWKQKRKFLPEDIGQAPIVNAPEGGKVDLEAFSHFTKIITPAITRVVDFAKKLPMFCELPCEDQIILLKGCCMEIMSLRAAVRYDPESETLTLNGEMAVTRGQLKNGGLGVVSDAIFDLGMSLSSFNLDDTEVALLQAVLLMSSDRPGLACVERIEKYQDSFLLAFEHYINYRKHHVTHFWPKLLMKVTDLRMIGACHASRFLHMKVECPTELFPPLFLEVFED
# Chain of Glucocorticoid receptor (Homo sapiens) (P04150 whole entry, looked up, the tested form may be a part): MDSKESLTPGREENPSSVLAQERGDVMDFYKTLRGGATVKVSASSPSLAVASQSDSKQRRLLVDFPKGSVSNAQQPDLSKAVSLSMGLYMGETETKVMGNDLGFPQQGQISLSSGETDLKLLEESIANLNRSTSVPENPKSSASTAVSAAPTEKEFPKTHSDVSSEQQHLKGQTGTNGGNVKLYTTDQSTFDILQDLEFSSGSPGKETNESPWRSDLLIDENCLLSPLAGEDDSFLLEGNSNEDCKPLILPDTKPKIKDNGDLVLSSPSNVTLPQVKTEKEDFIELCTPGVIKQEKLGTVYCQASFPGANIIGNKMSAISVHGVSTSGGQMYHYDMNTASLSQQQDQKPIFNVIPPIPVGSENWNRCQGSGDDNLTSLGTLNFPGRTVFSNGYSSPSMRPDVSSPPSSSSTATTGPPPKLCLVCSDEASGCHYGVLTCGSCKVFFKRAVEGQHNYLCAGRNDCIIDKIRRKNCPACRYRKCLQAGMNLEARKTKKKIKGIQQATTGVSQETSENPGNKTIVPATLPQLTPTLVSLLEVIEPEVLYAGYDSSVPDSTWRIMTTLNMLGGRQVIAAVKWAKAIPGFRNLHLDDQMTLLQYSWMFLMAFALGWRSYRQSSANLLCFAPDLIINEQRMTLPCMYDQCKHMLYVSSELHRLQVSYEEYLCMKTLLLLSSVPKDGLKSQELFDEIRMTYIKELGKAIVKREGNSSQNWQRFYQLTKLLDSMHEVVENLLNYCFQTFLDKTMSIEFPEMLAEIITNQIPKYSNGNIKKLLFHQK
# Chain of Ubiquitin carboxyl-terminal hydrolase 1 (Homo sapiens) (O94782 whole entry, looked up): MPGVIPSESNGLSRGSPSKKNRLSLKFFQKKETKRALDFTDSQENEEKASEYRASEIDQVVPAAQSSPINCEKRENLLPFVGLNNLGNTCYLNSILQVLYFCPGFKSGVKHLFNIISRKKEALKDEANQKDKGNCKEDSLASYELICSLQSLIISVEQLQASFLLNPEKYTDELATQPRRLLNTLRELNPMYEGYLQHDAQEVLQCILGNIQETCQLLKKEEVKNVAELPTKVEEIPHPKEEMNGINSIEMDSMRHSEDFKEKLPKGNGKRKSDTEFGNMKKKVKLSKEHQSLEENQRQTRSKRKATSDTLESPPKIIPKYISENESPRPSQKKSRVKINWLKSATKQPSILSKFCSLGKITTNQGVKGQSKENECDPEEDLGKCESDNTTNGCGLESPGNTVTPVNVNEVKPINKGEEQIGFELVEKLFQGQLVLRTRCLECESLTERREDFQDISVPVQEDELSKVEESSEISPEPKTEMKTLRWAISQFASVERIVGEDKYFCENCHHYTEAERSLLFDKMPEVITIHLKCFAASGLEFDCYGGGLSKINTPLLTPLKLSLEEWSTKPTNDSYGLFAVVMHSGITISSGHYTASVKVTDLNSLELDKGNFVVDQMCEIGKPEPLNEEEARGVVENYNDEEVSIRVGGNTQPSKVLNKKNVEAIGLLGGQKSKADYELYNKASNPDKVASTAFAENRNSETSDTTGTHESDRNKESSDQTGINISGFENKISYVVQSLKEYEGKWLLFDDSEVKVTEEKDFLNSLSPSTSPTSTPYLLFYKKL
# Chain of Cytochrome P450 1A2 (Homo sapiens) (P05177 whole entry, looked up): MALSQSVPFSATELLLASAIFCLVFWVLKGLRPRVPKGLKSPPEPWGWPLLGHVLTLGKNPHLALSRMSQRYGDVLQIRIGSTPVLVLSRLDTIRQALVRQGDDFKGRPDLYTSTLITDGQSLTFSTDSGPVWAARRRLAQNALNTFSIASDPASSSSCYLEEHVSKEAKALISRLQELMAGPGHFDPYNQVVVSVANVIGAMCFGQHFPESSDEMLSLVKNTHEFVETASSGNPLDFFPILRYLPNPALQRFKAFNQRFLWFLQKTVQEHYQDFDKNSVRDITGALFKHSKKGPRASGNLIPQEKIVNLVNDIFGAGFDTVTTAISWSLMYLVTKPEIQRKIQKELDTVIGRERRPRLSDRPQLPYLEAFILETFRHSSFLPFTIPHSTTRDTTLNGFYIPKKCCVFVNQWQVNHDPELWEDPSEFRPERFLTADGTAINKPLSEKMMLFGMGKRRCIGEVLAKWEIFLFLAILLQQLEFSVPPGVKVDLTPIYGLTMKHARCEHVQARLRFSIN
# Chain of Androgen receptor (Homo sapiens) (P10275 whole entry, looked up): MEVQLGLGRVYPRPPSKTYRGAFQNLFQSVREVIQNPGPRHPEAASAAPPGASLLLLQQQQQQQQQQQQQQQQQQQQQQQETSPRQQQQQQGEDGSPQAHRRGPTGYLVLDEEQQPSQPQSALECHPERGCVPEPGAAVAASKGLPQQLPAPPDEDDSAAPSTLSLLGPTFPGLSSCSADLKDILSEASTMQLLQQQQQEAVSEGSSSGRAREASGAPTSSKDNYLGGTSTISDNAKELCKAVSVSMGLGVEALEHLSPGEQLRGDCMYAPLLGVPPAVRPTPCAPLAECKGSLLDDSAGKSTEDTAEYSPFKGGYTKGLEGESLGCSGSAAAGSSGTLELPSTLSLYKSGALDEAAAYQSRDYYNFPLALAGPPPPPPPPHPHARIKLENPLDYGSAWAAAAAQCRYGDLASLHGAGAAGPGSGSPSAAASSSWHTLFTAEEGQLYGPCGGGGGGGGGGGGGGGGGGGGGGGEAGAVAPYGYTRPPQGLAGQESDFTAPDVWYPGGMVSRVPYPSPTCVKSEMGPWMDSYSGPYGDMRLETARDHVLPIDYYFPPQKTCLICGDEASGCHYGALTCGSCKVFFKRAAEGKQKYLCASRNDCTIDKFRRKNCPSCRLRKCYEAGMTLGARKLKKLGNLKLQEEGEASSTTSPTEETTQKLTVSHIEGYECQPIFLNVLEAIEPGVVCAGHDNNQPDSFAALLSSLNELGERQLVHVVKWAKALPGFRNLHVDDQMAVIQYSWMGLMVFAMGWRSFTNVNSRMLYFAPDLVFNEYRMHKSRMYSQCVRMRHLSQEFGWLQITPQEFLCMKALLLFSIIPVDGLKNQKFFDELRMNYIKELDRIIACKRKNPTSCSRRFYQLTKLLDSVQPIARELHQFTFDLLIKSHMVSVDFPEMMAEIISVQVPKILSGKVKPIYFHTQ
# Chain of 3',5'-cyclic-AMP phosphodiesterase 4B (Homo sapiens) (Q07343 whole entry, looked up): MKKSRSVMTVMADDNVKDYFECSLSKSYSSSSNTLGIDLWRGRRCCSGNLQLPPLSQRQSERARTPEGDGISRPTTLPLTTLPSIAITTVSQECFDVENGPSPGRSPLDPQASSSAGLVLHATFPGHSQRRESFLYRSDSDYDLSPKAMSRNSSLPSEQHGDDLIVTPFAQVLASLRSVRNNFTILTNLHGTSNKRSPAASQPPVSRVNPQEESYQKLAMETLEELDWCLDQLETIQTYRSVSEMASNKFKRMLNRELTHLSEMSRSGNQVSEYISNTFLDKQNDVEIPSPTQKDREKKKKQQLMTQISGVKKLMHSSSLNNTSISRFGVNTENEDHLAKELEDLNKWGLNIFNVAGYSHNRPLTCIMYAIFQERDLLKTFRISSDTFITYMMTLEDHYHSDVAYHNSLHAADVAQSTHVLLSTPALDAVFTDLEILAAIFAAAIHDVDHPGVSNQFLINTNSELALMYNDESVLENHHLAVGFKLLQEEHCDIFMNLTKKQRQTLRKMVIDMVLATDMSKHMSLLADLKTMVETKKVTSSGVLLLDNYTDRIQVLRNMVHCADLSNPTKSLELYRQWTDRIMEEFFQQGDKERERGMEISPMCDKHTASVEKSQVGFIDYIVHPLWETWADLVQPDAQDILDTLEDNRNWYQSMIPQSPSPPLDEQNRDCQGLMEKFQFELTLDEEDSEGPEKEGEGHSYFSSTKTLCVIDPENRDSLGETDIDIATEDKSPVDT
compound,measurement,setting,value
O=C(NCNC(=O)N[C@H]1C(=O)NC(=O)N1CO)N[C@H]1C(=O)NC(=O)N1CO,outcome,[1],inactive
same,outcome,[2],inactive
same,Potency,[3],> 20.6 µM
same,Potency,[4],> 20.6 µM
same,Potency,[5],inactive
same,Potency,[6],inactive
Oc1ccc(Cl)cc1Cl,Potency,[7],inactive
same,outcome,[8],inactive
O=[N+]([O-])c1ccc(Cl)c(Cl)c1,Potency,[7],inactive
same,outcome,[8],inactive
ClC(Cl)=C(Cl)Cl,outcome,[8],inactive
same,Potency,[9],inactive
CC(=O)[O-].CC(=O)[O-].O.O.O.[Pb+2],Potency,[7],inactive
same,outcome,[8],inactive
CCCC(=O)Cl,outcome,[8],inactive
same,Potency,[9],inactive
COc1ccc(N)cc1,Potency,[10],inactive
same,Potency,[7],inactive
same,Potency,[9],inactive
Nc1c(Cl)c(Cl)nc(C(=O)O)c1Cl,Potency,[7],inactive
same,outcome,[8],inactive
same,Potency,[9],inactive
CCOP(=S)(OCC)Oc1ccc([N+](=O)[O-])cc1,Potency,[10],inactive
same,Potency,[7],inactive
same,outcome,[8],inactive
CN1CC(CNC(=O)OCc2ccccc2)CC2c3cccc4c3c(cn4C)CC21 (configuration not stated),Potency,[11],inactive
COc1ccc(C=O)cc1OC,outcome,[8],inactive
S=C=Nc1cccc2ccccc12,Potency,[10],inactive
same,Potency,[7],inactive
same,activation,[12],-5.44%
same,Potency,[13],inactive
same,Potency,[9],inactive
N#CCCCl,Potency,[7],inactive
same,Potency,[9],inactive
Clc1nc(Cl)nc(Cl)n1,outcome,[8],inactive
CC1/C=C/C=C/CC/C=C/C=C/C=C/C=C/C(OC2OC(C)C(O)C(N)C2O)CC2O[C@](O)(CC(O)C(O)CCC(O)CC(O)CC(O)CC(=O)OC(C)C(C)C1O)CC(O)C2C(=O)O (some centres not stated),Potency,[14],inactive
same,Potency,[6],inactive
CC(=O)OC1C(=O)[C@]2(C)C(O)CC3OC[C@]3(OC(C)=O)C2[C@@H](OC(=O)c2ccccc2)[C@]2(O)CC(O)C(C)=C1C2(C)C (some centres not stated),Potency,[14],inactive
same,Potency,[11],inactive
same,Potency,[6],inactive
CCN(CC)C(=O)N[C@@H]1C[C@H]2c3cccc4[nH]cc(c34)C[C@@H]2N(C)C1,outcome,[1],inactive
same,Potency,[15],inactive
same,outcome,[2],inactive
same,Potency,[5],inactive
same,Potency,[10],inactive
same,Potency,[16],0.0158 µM (active)
same,Potency,[6],inactive
COC(=O)NC(=S)Nc1ccccc1NC(=S)NC(=O)OC,Potency,[14],inactive
same,Potency,[6],inactive
CN1CC[C@]2(C)c3cc(O)ccc3N(C)[C@@H]12,outcome,[1],inactive
same,Potency,[15],15.8 µM (active) and 31.6 µM (active)
same,outcome,[2],inactive
same,Potency,[3],> 46 µM and > 20.6 µM
same,Potency,[4],> 46 µM and > 20.6 µM
same,Potency,[5],inactive
same,Potency,[10],inactive
same,Potency,[16],25.1 µM (active)
same,Potency,[6],2.82 µM (active)
CCCCCCCC(=O)Cl,Potency,[7],inactive
same,outcome,[8],inactive
same,Potency,[9],inactive
CC1CC[C@@]2(OC1)OC1C(O)C3C4CC[C@H]5CC(O[C@@H]6O[C@@H](CO)[C@H](OC7OC(CO)C(O)C(OC8OCC(O)C(O)[C@H]8O)[C@@H]7O[C@@H]7OC(CO)[C@H](O)[C@@H](O[C@@H]8OC(CO)C(O)C(O)C8O)C7O)C(O)C6O)C(O)C[C@]5(C)C4CC[C@]3(C)C1C2C (some centres not stated),Potency,[10],inactive
same,Potency,[14],inactive
same,Potency,[11],inactive
CCCSC(=O)Cl,Potency,[9],inactive
CC(C)Nc1nc(Cl)nc(NC(C)C)n1,Potency,[11],inactive
same,Potency,[6],inactive
same,outcome,[8],inactive
CC(=O)OC1CC[C@@]2(C)C3CC[C@]4(C)C(=O)CCC4C3CC[C@H]2C1 (some centres not stated),Potency,[14],inactive
same,Potency,[11],inactive
CC(C)(C)OOC(C)(C)C,Potency,[7],inactive
same,outcome,[8],inactive
same,Potency,[9],inactive
c1ccc(-c2ccccc2)cc1,activation,[12],-1.76% and -0.536%
same,Potency,[13],inactive
same,Potency,[9],inactive
C=CCOC(=O)c1ccccc1N,Potency,[7],inactive
same,Potency,[13],inactive
same,Potency,[9],inactive
Nc1ccc(Br)cc1,outcome,[8],inactive
O=C=NC1CCCCC1,outcome,[8],inactive
same,Potency,[9],inactive
c1ccc2c(c1)CCCC2,Potency,[7],inactive
same,activation,[12],-2.87%
same,Potency,[13],inactive
COC[C@]12CN(C=O)C3C4C(OC)C1[C@@]3(C1CC3(O)C(OC)C(O)C4(OC(C)=O)C1C3OC(=O)c1ccccc1)[C@@H](OC)CC2O (some centres not stated),Potency,[14],inactive
same,Potency,[11],inactive
C=C(Cl)Cl,Potency,[7],inactive
same,activation,[12],2.29%
same,Potency,[13],inactive
same,outcome,[8],inactive
same,Potency,[9],inactive
